Rows were chosen to be rich in hits. Some 1.8% of all compounds tested hit in one or more screens of this group.
Peg3 imprint: inducers of genomic imprint erasure in mouse ES cells; mouse ES Peg3-LacZ reporter, beta-gal luminescence, 40 h; Potency, µM (series often up to 60.7 µM), usual class: activators; AID 1948; 0.02% of 110,000 active
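Readout: BetaGlo luminescence (5 min, room temp) for LacZ from the normally silent maternal Peg3 allele in female Peg3LacZ-Neo ES cells. Cells 300/well, 40 h, 37C, 5% CO2. Data normalized per plate to negative controls.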
IkB signaling: IkB pathway inhibition in ABC-DLBCL cells | ABC-DLBCL IkBa-CBG/CBR dual luciferase ratio, 4 h; response scale: scaled: untreated 0%, proteasome inhibitor 100% | Potency, µM (top dose mostly 57.1 µM) | 0.04% of 110,000 active; active = well fitted curve in the direction sought with a large enough effect in the signal ratio, not every such curve was filed as active; inconclusive = small, poorly fitted or top-dose-only effect, or a change in a side signal; the % refers to the signal ratio;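 note: the direction sought is a rising ratio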
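Curves were fitted separately to fusion (green), unfused (red) and ratio luminescence, then classed by r2, magnitude and activity. Cells: OCI-Ly3, 4 h compound plus doxycycline at 37C; 10 uM MG-132 defined full response.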
p53ts 32C kill: cytotoxicity in p53ts cells at permissive temperature; H1299-p53A138V at 32C, ATP luminescence viability, 24 h; Potency, µM (top dose mostly 46.1 µM), usual class: cytotoxic; 0.93% of 130,000 active; AID 924; note: nearly all actives have a fitted effect of over 55% in size
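Viability by ATPlite luminescence after 24 h compound treatment (up to 46 uM) at the permissive 32C. Cells are H1299 carrying p53 A138V. Scale runs from DMSO basal to 100 uM tamoxifen as full kill; AC50 from Hill fits.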
p53ts 39C tox: cytotoxicity in p53ts cells at nonpermissive temperature; 1.5% of 130,000 active; H1299-p53A138V viability at 39C, ATP luminescence, 24 h; Potency, µM (titrated, usually from 46.1 µM), hits mostly cytotoxic; AID 902; note: nearly all actives have a fitted effect of over 55% in size
Numbers stand for hits; i = inactive; ? = inconclusive; nt = no result shown; [ ] = remark or other dose. Unless noted, calls come from the whole dose curve; as a rule, active = well fitted curve in the direction sought with a large enough effect; inconclusive = small, poorly fitted or top-dose-only effect, or another doubt; inactive = no such curve, though single readings can be large; an effect the other way counts as inactive or inconclusive.

SMILES | Peg3 imprint | IkB signaling | p53ts 32C kill | p53ts 39C tox
Cc1ccc(C)c(N2CCN(CCCNC(=O)c3cnn(-c4cccc(Cl)c4)c3C3CCN(C(=O)OC(C)(C)C)CC3)CC2)c1 | i[10.9 µM] | ? | ? | ?
CCOc1ccccc1/C=C/c1onc(C)c1S(=O)(=O)N1CCC(C(=O)N(CC)CC)CC1 | i[10.9 µM] | i | i | i
CCc1cccc(NC(=O)CN2C(=O)COc3ccc(S(=O)(=O)N4CCC(C)CC4)cc32)c1 | i[10.9 µM] | i | i | ?
C=CCn1c(C)cc(C(=O)COc2ncnc3sccc23)c1C | i | i | ? | 7.9µM
CC(C)(C)OC(=O)N1CCC(c2c(C(=O)NCc3ccc(F)cc3)cnn2-c2ccc(F)cc2)CC1 | i[10.9 µM] | ? | i | i
O=C(Nc1ccc2oc(-c3cc(Br)ccc3Cl)nc2c1)c1ccc2ccccc2c1 | i[10.9 µM] | i | ? | 12.6µM
CC(C)(C)c1ccc(Cn2nnc3c(=O)[nH]c(C4CCN(C(=O)Cc5cccs5)CC4)nc32)cc1 | i | ? | ? | 16µM
CCOC(=O)c1cccc(NC(=O)c2cc3cc4ccc(C)cc4nc3s2)c1 | i[10.9 µM] | ? | i | 10µM
c1ccc(-c2ccc(N3CC4(CCNCC4)C3)cc2)cc1 | nt | i[11.4 µM] | 20µM | 16µM
COc1ccc2nc(NC(=O)c3cc(=O)c4ccccc4o3)sc2c1 | i[10.9 µM] | ? | ? | 10µM
COc1ccc(-n2cc(-c3ccc4c(c3)OCO4)n(CC(=O)Nc3cc(Cl)ccc3C)c2=O)cc1 | i[10.9 µM] | ? | 10µM | 10µM
O=C(Nc1nc2ccc(F)cc2s1)c1nc(S(=O)(=O)Cc2ccccc2)ncc1Cl | i[10.9 µM] | i | ? | ?
CCc1ccc(NC(=O)Nc2ccccc2OCc2cc(=O)n3ccccc3n2)cc1 | i[10.9 µM] | ? | ? | 3.2µM
O[C@@H](COc1ccc(Cl)cc1Cl)CN1CCCC1 | i[10.9 µM] | i[11.4 µM] | i[9.22 µM] | i[9.22 µM]
N[C@@H](Cc1c[nH]c2ccccc12)C(=O)NCC(=O)O | nt | i[11.4 µM] | nt | nt
Cc1cc(N2CCN(C)CC2)nc2ccc(NC(=O)Nc3ccccc3)cc12 | i[10.9 µM] | i | ? | ?
COc1ccc(-c2csc3ncnc(Nc4ccc(OC)c(OC)c4)c23)cc1 | i[10.9 µM] | i | i | i
O=C(Nc1nnc(-c2ccccc2Cl)o1)c1ccco1 | i | ? | 13µM | 10µM
CCN1C(=O)[C@H]2[C@@H]3[C@H](O)[C@H](O)CC(=O)[C@H]3CC[C@H]2C1=O | nt | nt | i[9.22 µM] | i[9.22 µM]
CCCOCc1cc(CN2CCN(c3ccccc3OC)CC2)c(O)c2ncccc12 | i[10.9 µM] | ? | 16µM | 10µM
CCS(=O)(=O)c1oc(-c2ccc(F)cc2)nc1S(=O)(=O)c1ccc(Br)cc1 | i[10.9 µM] | ? | 7.1µM | 1.6µM
CC(C)CO/N=C1/[C@H]2O[C@@H]2[C@@H](O)[C@H]2[C@H]1CCn1c(=O)n(Cc3cc4c(cc3Cl)OCO4)c(=O)n12 | nt | nt | i[9.22 µM] | i[9.22 µM]
Cc1ccc(Cc2cn3cc(-c4ccc(F)cc4)nc3s2)cc1 | i[10.9 µM] | i | ? | 7.9µM
COC(=O)Cc1c(C)nc2nc(-c3ccc(C)cc3)[nH]n2c1=O | i[10.9 µM] | ? | 10µM | ?
CCc1ccc(-n2c(SCc3ccccc3C)nc3[nH]ncc3c2=O)cc1 | i[10.9 µM] | ? | ? | 25µM
SMILES | Peg3 imprint | IkB signaling | p53ts 32C kill | p53ts 39C tox
CCC(C)(C)NS(=O)(=O)c1cc(-c2cc(C)no2)ccc1C | i[10.9 µM] | i | i | i
O=C(c1cc(-c2cccc(Cl)c2)on1)N1CCCCC1 | ? | i | i | i
CCCCN(C)CC(O)Cn1cc(/C=C/C(=O)c2ccc(Br)cc2)c2ccccc21 (stereo not drawn) | i[10.9 µM] | ? | ? | ?
Cc1cc(C)cc(Nc2cc(C(=O)NCCCN(C)C3CCCCC3)c3ccccc3n2)c1 | i[10.9 µM] | ? | ? | 7.9µM
Cc1ccc2nc(-c3c[nH]c4ccccc34)c(Nc3ccccc3C)n2c1 | i[10.9 µM] | ? | i | i
COc1cc(/C=C/C(=O)N2CCCCC2=O)cc(OC)c1OC | i | nt | 13µM | 13µM
COc1cc(C)cc2oc(=O)c(CC(=O)NCCc3ccc(Cl)cc3)c(C)c12 | i[10.9 µM] | ? | i | 13µM
Cc1cc(C)cc(OC(=O)c2cc(-c3ccc4c(c3)OCCO4)on2)c1 | i[10.9 µM] | i | ? | 13µM
CCOC(=O)CCN1C(=O)[C@H]2[C@H]3[C@H](O)[C@H](O)C/C(=N/NC(=O)OCC)[C@@H]3CC[C@@H]2C1=O | nt | nt | i[9.22 µM] | i[9.22 µM]
Cc1ccc2nc(-c3ccc(N4CCOCC4)cc3)c(Nc3ccccc3C)n2c1 | i[10.9 µM] | ? | 13µM | ?
Cn1cc(-c2cc3n(n2)CCC(=O)N3CCCC(=O)NCc2ccc(Cl)cc2)c2ccccc21 | i[10.9 µM] | i | ? | 12.6µM
Cc1cccc(CN2CCc3nc(N4CCN(c5ccccn5)CC4)ncc3C2)c1 | i[10.9 µM] | ? | i | i
CCN1CCCC1CNC(=O)c1ccc(-n2c(=O)c(=O)[nH]c3ccccc32)cc1 (stereo not drawn) | nt | nt | i | i
FC(F)(F)c1cc(CO[C@H]2CCCN[C@H]2c2ccccc2)cc(C(F)(F)F)c1 | i | ? | ? | 12.6µM
CCCC(=O)NC(c1cccs1)c1cc([N+](=O)[O-])c2cccnc2c1O (stereo not drawn) | nt | nt | nt | i
CCS(=O)(=O)Nc1cc(-c2cn3ccc(C)cc3n2)ccc1C | i[10.9 µM] | i | ? | 13µM
CCOC(=O)c1c(C)[nH]c(C)c1S(=O)(=O)N(C)CC(=O)NCc1ccc(Cl)cc1 | i[10.9 µM] | i | i | i
CCCCNC(=O)CSc1nnc(C)c2c(C)n(-c3ccccc3)nc12 | i[10.9 µM] | ? | i | 16µM
Cc1ccc(-c2csc3ncnc(Sc4nnc(CN5CCCCCC5=O)o4)c23)cc1 | i | ? | 25µM | ?
CCN(CC)S(=O)(=O)c1ccc(NC(=O)NCc2noc3ccc(C)cc23)cc1 | i[10.9 µM] | i | i | i
COc1ccc(-c2cc(C(=O)N/N=C/c3ccc(OC)c(OC)c3)[nH]n2)cc1 | nt | nt | i | i
O=C(Nc1cccc(C(F)(F)F)c1)c1noc2c1CCc1ccccc1-2 | i[10.9 µM] | ? | i | i
COc1cccc(CNC(=O)c2cccc(NC(=O)c3nsc4ccccc34)c2)c1 | i[10.9 µM] | ? | i | ?
N/C(=N\O)c1cn([C@@H]2O[C@@H](CO)[C@H](O)[C@@H]2O)c2ncnc(NO)c12 | i[10.9 µM] | i[11.4 µM] | 2µM | 1µM
COc1cccc(Cn2c(=O)c(C)nc3cnc(N4CCN(C)CC4)nc32)c1 | i | i[11.4 µM] | i | i
SMILES | Peg3 imprint | IkB signaling | p53ts 32C kill | p53ts 39C tox
O=C(O)c1cc(S(=O)(=O)Nc2ccc(O)cc2)ccc1Cl | nt | nt | i | i
COC(=O)N1CCC2(CC1)CN(c1ccc(-c3ccccc3)cc1)C2 | nt | i[11.4 µM] | i | i
COc1ccc(CC(=O)NCCc2csc(-c3ccc(C(F)(F)F)cc3)n2)cc1 | i[10.9 µM] | i | i | i
COc1ccccc1-c1nc(-c2ccccn2)no1 | i | ? | 4µM | 5µM
Cc1occc1C(=O)Nc1ccc2c(c1)OCCO2 | i | i | ? | ?
N#CCCS(=O)(=O)c1nnnn1-c1ccccc1 | i | ? | ? | 20µM
O=c1cc(-c2ccccc2)[nH]n1-c1nc2ccccc2s1 | i | ? | ? | ?
Cc1cccc(NC(=O)Nc2ccc(F)cc2)n1 | i[10.9 µM] | i | i | i
CC(C)=CC(=O)Nc1ccc2c(c1)OCO2 | i | i | 10µM | ?
CC(C)CO/N=C1/[C@H]2O[C@@H]2[C@@H](O)[C@H]2[C@H]1CCn1c(=O)n(C)c(=O)n12 | nt | nt | i[9.22 µM] | i[9.22 µM]

Screening data deposited in PubChem BioAssay by National Center for Advancing Translational Sciences (NCATS).
